Assay results published in PubChem BioAssay AID652016 (National Center for Advancing Translational Sciences (NCATS), 2013).
Records with an inconclusive call do not appear. Unmarked numbers belong to inactive results. The source made the active and inactive calls. Calls come from the whole dose curve; as a rule, active = well fitted inhibition curve with a large enough effect; inconclusive = small, poorly fitted or top-dose-only effect; inactive = flat fitted curve, though single readings scatter.

The compounds below were run against Luciferin 4-monooxygenase (Photinus pyralis) (UniProt P08659) (assay: qHTS Assay for Inhibitors of Firefly Luciferase from the GSK Published Protein Kinase Inhibitor Set). Conditions: purified firefly luciferase, luminescence inhibition; series mostly up to 57.5 µM; activity change, negative = inhibition: at the top concentration.
Luciferin 4-monooxygenase (Photinus pyralis), sequence (P08659 whole entry, looked up): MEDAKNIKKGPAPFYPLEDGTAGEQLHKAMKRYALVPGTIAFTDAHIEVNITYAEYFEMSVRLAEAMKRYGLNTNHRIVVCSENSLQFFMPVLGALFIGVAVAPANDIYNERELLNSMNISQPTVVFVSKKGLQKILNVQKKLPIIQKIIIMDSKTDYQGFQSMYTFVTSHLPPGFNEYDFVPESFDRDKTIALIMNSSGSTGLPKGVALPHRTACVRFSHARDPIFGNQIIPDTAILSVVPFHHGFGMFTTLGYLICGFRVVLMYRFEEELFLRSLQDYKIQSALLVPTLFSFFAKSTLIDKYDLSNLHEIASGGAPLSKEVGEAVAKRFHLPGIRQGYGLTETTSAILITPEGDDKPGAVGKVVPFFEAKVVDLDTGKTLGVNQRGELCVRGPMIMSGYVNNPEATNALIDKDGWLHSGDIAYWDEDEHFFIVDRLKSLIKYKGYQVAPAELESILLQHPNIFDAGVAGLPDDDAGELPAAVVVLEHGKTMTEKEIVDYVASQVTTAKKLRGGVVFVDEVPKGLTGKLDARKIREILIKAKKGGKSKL
Description: FLuc (firefly luciferase) is the prototypical bioluminescent reporter gene from Photinus pyralis.[1] The enzyme catalyzes the oxidation luciferin via luciferin-AMP to produce light. FLuc is used in cell-based reporter gene-based assays for screening small molecule chemical libraries. However, small molecule luciferase inhibitors present in most large chemical libraries are often enriched in the output of high throughput screens using this reporter sometimes complicating interpretation and candidate selection.
RLuc is a bioluminescent reporter gene luciferase from Renilla reniformis, also known as the sea pansy. RLuc uses the luciferin substrate coelenterazine. RLuc is often used in combination with the nonhomologous luciferase FLuc (firefly luciferease) as a trasfection or pathway normalization control. Recently, non-homologous reporters have been described for high throughput screening 'coincidence' reporter gene strategies.
1. Fan F, Wood KV (2007) Bioluminescent assays for high-throughput screening. Assay Drug Dev Technol 5: 127-136.
2. Thorne N, Inglese J, Auld DS (2010) Illuminating insights into firefly luciferase and other bioluminescent reporters used in chemical biology. Chem Biol 17: 646-657.
3. […] Chem Biol 19: 1060-1072.
4. Michelini E, Cevenini L, Mezzanotte L, Coppa A, Roda A (2010) Cell-based assays: fuelling drug discovery. Anal Bioanal Chem 398: 227-238.
5. Cheng KC, Inglese J (2012) A coincidence reporter-gene system for high-throughput screening. Nat Methods 9: 937.
Biochemical firefly luciferase enzyme assay
NCGC Assay Protocol Summary:
Reagents: 50mM Tris acetate, pH 7.5; 10mM Mg acetate; 10uM D-luciferin (Sigma #L9504); 10uM ATP; 0.01% Tween-20; 0.05% BSA; 10nM P. pyralis luciferase (Sigma #L9506)
Control compounds used were two known firefly luciferase inhibitors (compounds (2) and (5) in Auld et al., 2010), and DMSO.
Three microliters containing firefly luciferase substrates in buffer (final concentrations: 50mM Tris acetate, pH 7.5, 10mM Mg acetate, 0.01% Tween-20, 0.05% BSA, 10uM D-luciferin, and 10uM ATP) are dispensed into each well of a Greiner white, solid-bottom 1536-well format plate using a flying reagent dispenser (FRD). These assay plates were then treated with 23nL of compound or DMSO using a Kalypsys pin tool, which allows for delivery of a 7-point interplate titration of each compound to the assay plates (quantitative HTS), with final compound concentrations ranging from approximately 60uM to 300pM. One microliter of firefly luciferase in 50mM Tris-acetate buffer was then delivered by FRD to each well for a final enzyme concentration of 10nM. Luciferase activity was then measured using an Envision plate reader (PerkinElmer), with an average incubation time of 5 min.
% is set by controls: 0 for no effect and ±100 for the full control effect; potency is the fitted concentration of half-maximal effect.

| SMILES | activity change, negative = inhibition | Potency |
| --- | --- | --- |
| CCN1CCC(CC(=O)Nc2n[nH]c3nc(-c4cccs4)c(Br)cc23)CC1 | 3% | – |
| Nc1ncnc2occ(-c3ccc(NC(=O)Nc4cc(C(F)(F)F)cc(C(F)(F)F)c4)cc3)c12 | 6.97% | – |
| CCn1c(-c2nonc2N)nc2ccccc21 | 2.35% | – |
| CCOc1ccc2c(-c3ccnc(Nc4cccc(C(F)(F)F)c4)n3)cnn2n1 | 11.5% | – |
| CCn1c(-c2nonc2N)nc2c(C#CC(C)(C)O)nc(OCCNC)cc21 | 2.21% | – |
| CN1CCC(n2cnc(-c3ccc(F)cc3)c2-c2ccnc(Nc3ccccc3)n2)CC1 | 3.59% | – |
| CNC(=O)c1cc(-c2ccc(F)cc2)cc(-c2ccc(S(=O)(=O)N3CCCC3)cc2)c1N | 9.72% | – |
| COc1cc2c(cc1Nc1nc(Nc3ccsc3C(N)=O)c3cc[nH]c3n1)N(C(=O)CN(C)C)CCC2 | 4.82% | – |
| NC(=O)Cc1ccccc1Oc1nccc(-c2c(-c3ccc(F)cc3)ncn2C2CCNCC2)n1 | 0.77% | – |
| COc1cccc(-n2ncc3c(NN=Cc4ccc(C)cc4)ncnc32)c1 | -8.95% | – |
| Cc1cc(O)cc(C)c1C=Cc1cncc(C(N)=O)c1 | -0.957% | – |
| NCc1ccc(-n2c(-c3nonc3N)nc3cnccc32)cc1 | 12.6% | – |
| N#Cc1ccc(Oc2nccc(-c3c(-c4ccc(F)cc4)ncn3C3CCNCC3)n2)cc1 | 3.97% | – |
| CCn1c(-c2nonc2N)nc2ccc(F)cc21 | 12.3% | – |
| O=C(Nc1n[nH]c2nnc(-c3cccnc3)cc12)C1CC1 | 6.05% | – |
| O=C1Nc2ccccc2C1=C1CCc2cc(O)ccc21 | – | 5170 nM (active) |
| CCn1c(-c2nonc2N)nc2c(C#CCN)ncc(OCCCN)c21 | 2.26% | – |
| COc1ccc(-c2nn3ncccc3c2-c2ccnc(Nc3ccc(F)c(F)c3)n2)cc1 | 1.64% | – |
| Cc1cccc(-c2[nH]ncc2-c2ccc3ncccc3n2)n1 | 13.3% | – |
| Cc1ccc2c(-c3ccnc(Nc4ccc5c(c4)OCCO5)n3)c(-c3ccc(C(F)(F)F)cc3)nn2n1 | -0.549% | – |

| SMILES | activity change, negative = inhibition | Potency |
| --- | --- | --- |
| Fc1ccc(-c2c(-c3ccncc3)nc3n2CCS3)cc1 | -5.47% | – |
| CCn1c(-c2nonc2N)nc2cncc(C(=O)N3CCC(N)C3)c21 (stereo not given) | 3.05% | – |
| CN(C)CCCn1c(-c2nonc2N)nc2cnccc21 | 10.5% | – |
| CC(Oc1cc(-n2cnc3ccc(OCC(O)CO)cc32)sc1C(N)=O)c1ccccc1Cl (stereo not given) | 6.05% | – |
| O=C(Nc1ccc(Oc2ccc3nc(NC(=O)c4ccccc4)[nH]c3c2)cc1)Nc1cc(C(F)(F)F)ccc1F | -14.8% | – |
| COc1cc2ncn(-c3cc(OCc4cccs4)c(C(N)=O)s3)c2cc1OC | 5.36% | – |
| Cc1cccc2c(N=Nc3ccc(S(N)(=O)=O)cc3)c(O)[nH]c12 | -17.8% | – |
| NC(=O)c1sc(-n2cnc3ccc(C(F)(F)F)cc32)cc1OCc1ccccc1Br | -6.69% | – |
| Fc1ccc(-c2ncn(C3CCNCC3)c2-c2ccnc(Oc3cccc(C(F)(F)F)c3)n2)cc1 | -0.174% | – |
| COc1cc2c(cc1Nc1nc(N3CCc4ccccc43)c3cc[nH]c3n1)N(C(=O)CN(C)C)CC2 | 3.81% | – |
| c1ccc(-c2[nH]ncc2-c2ccnc(-c3ccc(OCCN4CCOCC4)cc3)c2)nc1 | 2.73% | – |
| Cc1cc(-c2ccccn2)cc(C)c1C=Cc1cncc(-c2nn[nH]n2)c1 | -18.8% | – |
| CCS(=O)(=O)c1ccc(OC)c(Nc2ncc(-c3cccc(C(C)=O)c3)o2)c1 | -1.52% | – |
| Nc1nccc(-c2c(-c3ccc(F)cc3)nn3cc(C(F)(F)F)ccc23)n1 | -2.4% | – |
| NS(=O)(=O)c1ccc(-c2cc3ccncc3cc2OCc2ccccc2)cc1 | 2.83% | – |
| Cc1cccc(Nc2ncc(-c3ccccc3)o2)c1 | – | 580 nM (active) |
| c1ccc(Oc2ccc(Nc3ncc(-c4ccccc4)o3)cc2)cc1 | -13.6% | – |
| NS(=O)(=O)c1cccc(-c2cc3ccncc3cc2OCc2ccccc2)c1 | -9.85% | – |
| CCn1c(-c2nonc2N)nc2c(N3CCCC3)nccc21 | 11.3% | – |
| CCS(=O)(=O)c1ccc(OC)c(Nc2ncc(-c3cccc(OC)c3)o2)c1 | -4.23% | – |
